# Records with an inconclusive call do not appear. Where a call stands in place of a potency, no number is given. Active and inactive are the calls of the source. Calls come from the whole dose curve; as a rule, active = well fitted inhibition curve with a large enough effect; inconclusive = small, poorly fitted or top-dose-only effect; inactive = no such curve, though single readings can be large or run the other way.
# Test: qHTS assay for measurement of the activity of small molecule inhibitors on Zika virus induced Caspase-3 activity in human astrocytoma cells (AID 1224859)
# Details: SNB-19 ZIKV-induced caspase-3/7, luminescence, 6 h; series mostly up to 45.7 µM
# Method in brief: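 A cell-based luminescent caspase-3/7 assay used SNB-19 cells infected with ZIKV (2 FFU/cell) for 6 h following 1 h compound pretreatment.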
row,Compound,Potency
1,CC(=O)O[C@]1(C(C)=O)CC[C@@H]2[C@@H]3C[C@H](C)C4=CC(=O)CC[C@]4(C)[C@H]3CC[C@@]21C,inactive
2,O=C1NC(=O)C(=Cc2cccc(C(F)(F)F)c2)S1,inactive
3,CCn1c(C(=O)N(C2CC2)C2CC2)cc2c3c(ncn3C)c(Nc3cc(C)n(C)n3)nc21,inactive
4,CC(C)n1nc(-c2ccc3oc(N)nc3c2)c2c(N)ncnc21,inactive
5,CNC1CCC(N(Cc2cccc(-c3ccncc3)c2)C(=O)c2sc3c(F)ccc(F)c3c2Cl)CC1 (stereo not given),inactive

# Test: qHTS Screen of the MIPE 4.0 Collection Against Ewings Sarcoma (RDES) (AID 1259252); note: nearly all actives have a fitted effect of over 35% in size; note: potency is the fitted concentration of half-maximal effect
# Details: RD-ES Ewing sarcoma viability, CellTiter-Glo, 48 h; series mostly up to 45.8 µM
# Method in brief: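 Cells plated in serum-containing RPMI (5% FBS) and treated with compound dilutions for 48 h. Readout luminescent viability; normalization relied on vehicle (no inhibition) and media-only columns (full inhibition).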
row,Compound,Potency
1,CC(C)C(=O)Oc1ccc(CO)cc1[C@H](CCN(C(C)C)C(C)C)c1ccccc1,inactive
2,CN(C)c1cc(NC(=O)CNC(C)(C)C)c(O)c2c1C[C@@H]1C[C@H]3[C@H](N(C)C)C(=O)C(C(N)=O)=C(O)[C@@]3(O)C(=O)C1=C2O,inactive
3,C[N+](C)(C)CC(=O)O,inactive
4,CCCCCNC(=O)N1CCC(CN(Cc2ccc(Cl)cc2)Cc2ccc([N+](=O)[O-])s2)C1 (stereo not given),20.9 µM (active)
5,COc1ccc(C2Sc3ccccc3N(CCN(C)C)C(=O)C2OC(C)=O)cc1 (stereo not given),18.7 µM (active)
6,Clc1ccc(C(c2ccc(Cl)cc2)n2cc[n+](CC(OCc3ccc(Cl)cc3Cl)c3ccc(Cl)cc3Cl)c2)cc1 (stereo not given),16.6 µM (active)
7,CC=CC[C@@H](C)C(=O)[C@H]1C(=O)N[C@@H](C(C)C)C(=O)N(C)CC(=O)N(C)[C@@H](CC(C)C)C(=O)N[C@@H](C(C)C)C(=O)N(C)[C@@H](CC(C)C)C(=O)N[C@@H](C)C(=O)N[C@H](C)C(=O)N(C)[C@@H](CC(C)C)C(=O)N(C)[C@@H](CC(C)C)C(=O)N(C)[C@@H](C(C)C)C(=O)N1C,18.7 µM (active)
8,CCn1cc(C(=O)O)c(=O)c2ccc(C)nc21,inactive
9,O=c1cc(-c2ccccc2)oc2cc(O)c(O)c(O)c12,20.9 µM (active)
10,O=C(CCc1ccc(O)cc1)c1c(O)cc(O)cc1O[C@@H]1O[C@H](CO)[C@H](O)[C@H](O)[C@H]1O,inactive
11,Cc1ccc(C(=O)Nc2cccc(C(F)(F)F)c2)cc1Nc1nc(-c2cccnc2)nc2c1cnn2C,14.8 µM (active)
12,Nc1nc(F)nc2c1ncn2[C@@H]1O[C@H](COP(=O)(O)O)[C@@H](O)[C@H]1O,11.8 µM (active)
13,Cc1nc(N)sc1-c1ccnc(Nc2ccc(N3CCOCC3)cc2)n1,18.7 µM (active)
14,CC1(C)CCC2=C(O1)c1ccccc1C(=O)C2=O,26.4 µM (active)
15,O=C(O)C=Cc1ccc(O)c(O)c1,8.33 µM (active)
16,CO[C@H]1C(=O)[C@]2(C)[C@@H](OC)C[C@H]3OC[C@@]3(OC(C)=O)[C@H]2[C@H](OC(=O)c2ccccc2)[C@]2(O)C[C@H](OC(=O)[C@H](O)[C@@H](NC(=O)OC(C)(C)C)c3ccccc3)C(C)=C1C2(C)C,inactive
17,C[C@@H]1CCN(C(=O)CC#N)C[C@H]1N(C)c1ncnc2[nH]ccc12,inactive
18,CCCCCN(C)CCC(O)(P(=O)(O)O)P(=O)(O)O,inactive
19,CCOC1OC(=O)C[C@H]1NC(=O)[C@@H]1CCCN1C(=O)[C@@H](NC(=O)c1ccc(N)c(Cl)c1)C(C)(C)C (stereo not given in full),inactive
20,CC(=Cc1ccccc1)C=C1SC(=S)N(CC(=O)O)C1=O,inactive
21,C=C1C(=O)[C@@]23C(CC[C@@H]1[C@H]2O)[C@@]12CO[C@]3(O)[C@@H](O)[C@@H]1C(C)(C)CC[C@@H]2O (stereo not given in full),7.43 µM (active)
22,O=c1cc(-c2ccc(O)cc2)oc2cc(O)cc(O)c12,18.7 µM (active)
23,Nc1ncnc2c1ncn2[C@@H]1O[C@@H](CO)[C@H](O)[C@H]1O,inactive
24,NS(=O)(=O)c1cccc2c1C(=O)c1cccc(O)c1C2=O,18.7 µM (active)
25,CC[C@@]1(O)C[C@H](O[C@H]2C[C@H](N(C)C)[C@H](O[C@H]3C[C@H](O)[C@H](O[C@H]4CCC(=O)[C@H](C)O4)[C@H](C)O3)[C@H](C)O2)c2c(cc3c(c2O)C(=O)c2c(O)cccc2C3=O)[C@@H]1C(=O)OC,0.59 µM (active)

# From PubChem BioAssay (NCATS)
